Reference: the supplement of paper PMC10981050
“And” between values parts separate entries of the source, which are not always exact repeats. Identical values can stand only once. Counter-ions that a name gives are not always drawn.

Key:
Assay in all cases: cell viability relative to vehicle control; higher = less cytotoxic
Settings in all cases: 10 µM
[1] = tested on: K562
How it was run: (§1)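 After removal of identity-inconsistent compounds, the Selleck bioactive, kinase and epigenetic probe libraries were screened on CRISPR-edited mutant clones and isogenic wild-type clones of four leukaemia lines. Plates were 384-well, each well holding 2000 cells in 50 µL medium and receiving a single 10 µM acoustically dispensed dose. CellTiter-Glo luminescence was read 48 h later, after the supernatant was taken off. Genedata Screener was used to express viability as percent of the on-plate vehicle control.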

[2] = tested on: MARIMO
How it was run: as §1

[3] = tested on: MOLM14
How it was run: as §1

[4] = tested on: OCI-AML2
How it was run: as §1

Row | Structure (SMILES) | cell viability ([1]; SRSF2 genotype: SRSF2 P95H/wt) | cell viability ([1]; SRSF2 genotype: SRSF2 wt/wt) [%] | cell viability ([2]; SRSF2 genotype: SRSF2 P95H/wt) [%] | cell viability ([2]; SRSF2 genotype: SRSF2 wt/wt) [%] | cell viability ([3]; SRSF2 genotype: SRSF2 P95H/wt) [%] | cell viability ([3]; SRSF2 genotype: SRSF2 wt/wt) [%] | cell viability ([4]; SRSF2 genotype: P95H/wt) [%] | cell viability ([4]; SRSF2 genotype: wt/wt) [%]
1 | CCN(CC)c1ccc(C=NNC(=O)c2ccc(O)cc2)cc1 | 46.8% and 47.9% | 51.9 | 53.8 | 52.2 | 56.2 | 49.9 | 70.1 | 69.3
2 | CCCSc1nc(N[C@@H]2C[C@H]2c2ccc(F)c(F)c2)c2nnn([C@@H]3C[C@H](OCCO)[C@@H](O)[C@H]3O)c2n1 [Ticagrelor] | 77.4% and 77.6% | 70.3 | 86.9 | 86.5 | 74.5 | 85.9 | 71.5 | 70
3 | O.O=C([O-])c1ncccc1O.O=C([O-])c1ncccc1[O-].[H+].[O]=[V][OH] [VO-Ohpic trihydrate] | 100% and 92.1% | 95.5 | 106 | 102 | 122 | 110 | 121 | 119
4 | CCCNC(=O)Nc1ccc(Oc2ncnc3cc(OC)c(OC)cc23)cc1Cl | 99.4% and 106% | 99.8 | 108 | 113 | 92 | 105 | 99.5 | 101
5 | NC(=O)c1ccc(-c2nc(-c3ccccn3)c(-c3ccc4c(c3)OCO4)[nH]2)cc1 | 103% and 105% | 97.9 | 100 | 106 | 102 | 97.9 | 109 | 98.3
6 | CC[C@@H]1[C@H]2CCCCN3[C@H]2[C@H](C[C@H]3[C@@H]2C[C@H](C)C(=O)O2)[C@@H]2[C@H]1OC(=O)[C@H]2C [Tuberostemonine] | 84.4% and 95% | 88.8 | 83.6 | 89.3 | 64 | 97.8 | 107 | 100
7 | Cc1cn(CCN2CCN(c3ccccc3-c3cc(C#N)cc(C(=O)NCCCN4CCCC4)c3)CC2)c2ccccc12 | 0.16% and 0.18% | 0.16 | 0.17 | 0.22 | 0.12 | 0.12 | 0.03 | 0.1
8 | Nc1[nH]c(=O)ncc1Br [5-Bromocytosine] | 102% and 99.4% | 105 | 101 | 103 | 104 | 105 | 98.1 | 108
9 | CCOC(=O)N[C@@H]1CC[C@@H]2[C@@H](C1)C[C@H]1C(=O)O[C@H](C)[C@H]1[C@H]2/C=C/c1ccc(-c2cccc(F)c2)cn1 | 80.4% and 87% | 80.8 | 83.3 | 82.5 | 81.6 | 83.6 | 65.1 | 64.7
10 | Cc1cccc(Nc2ccccc2C(=O)O)c1C [Mefenamic Acid] | 98.6% and 99.4% | 96.4 | 103 | 92.8 | 94.5 | 98.5 | 106 | 101
11 | O=C1NC(=O)C(=Cc2ccc(-c3ccc(F)cc3)o2)S1 (stereo in doubt) | 102% and 101% | 97.1 | 93.1 | 92.5 | 113 | 108 | 94.6 | 95.8
12 | O=C(O)C=C(CC(=O)O)C(=O)O [cis-Aconitic acid] | 109% and 108% | 101 | 102 | 113 | 102 | 103 | 97.9 | 106
13 | COc1cc2ncnc(Nc3ccc(Oc4ccccc4)cc3C)c2cc1OC | 68% and 80.2% | 79.3 | 81.1 | 66 | 37.5 | 29.9 | 45.6 | 43
14 | O=C(O)c1ccccc1-c1c2cc(Br)c(=O)c(Br)c-2oc2c(Br)c(O)c(Br)cc12 [Eosin Y Disodium] | 97.2% and 95.8% | 90.1 | 96 | 92.8 | 85.3 | 93.6 | 91.7 | 93.4
15 | Cn1cncc1[C@@](N)(c1ccc(Cl)cc1)c1ccc2c(c1)c(-c1cccc(Cl)c1)cc(=O)n2C [Tipifarnib (Zarnestra)] | 24.9% and 31.7% | 34.7 | 34.5 | 32.9 | 29.9 | 20.2 | 19.9 | 26
16 | CC(=O)[C@H]1CC[C@H]2[C@@H]3CC=C4C[C@@H](O)CC[C@]4(C)[C@H]3CC[C@]12C [Pregnenolone] | 103% and 108% | 107 | 103 | 105 | 101 | 105 | 100 | 107
17 | OC[C@@H](O)[C@@H](O[C@@H]1O[C@H](CO)[C@H](O)[C@H](O)[C@H]1O)[C@H](O)[C@@H](O)CO [Lactitol] | 101% and 92.3% | 98.9 | 94.4 | 100 | 99.8 | 101 | 91 | 95.1
18 | Cn1c(Nc2ccc(C(F)(F)F)cc2)nc2cc(Oc3ccnc(-c4ncc(C(F)(F)F)[nH]4)c3)ccc21 | 59.6% and 69.8% | 47.5 | 52.3 | 58.6 | 64.2 | 50.1 | 38.6 | 47.4
19 | CC[C@@]1(O)C(=O)OCc2c1cc1n(c2=O)Cc2cc3c(CN(C)C)c(O)ccc3nc2-1 [Topotecan HCl] | 15% and 25% | 12.9 | 5.05 | 3.35 | 0.55 | 0.35 | 3.3 | 8.46

Row | Structure (SMILES) | cell viability ([1]; SRSF2 genotype: SRSF2 P95H/wt) | cell viability ([1]; SRSF2 genotype: SRSF2 wt/wt) [%] | cell viability ([2]; SRSF2 genotype: SRSF2 P95H/wt) [%] | cell viability ([2]; SRSF2 genotype: SRSF2 wt/wt) [%] | cell viability ([3]; SRSF2 genotype: SRSF2 P95H/wt) [%] | cell viability ([3]; SRSF2 genotype: SRSF2 wt/wt) [%] | cell viability ([4]; SRSF2 genotype: P95H/wt) [%] | cell viability ([4]; SRSF2 genotype: wt/wt) [%]
20 | Cc1cc(O)c(-c2ccc([C@@H](C)CN(C)C)cc2)c2c1[nH]c(=O)c1sccc12 | 9.34% and 22.8% | 14.7 | 1.85 | 1.17 | 0.25 | 0.22 | 0.39 | 7.84
21 | COc1ccc([C@@H]2CC(=O)c3c(O)cc(O[C@@H]4O[C@H](CO)[C@@H](O)[C@H](O)[C@H]4O[C@@H]4O[C@@H](C)[C@H](O)[C@@H](O)[C@H]4O)cc3O2)cc1O [Neohesperidin] | 109% and 102% | 100 | 97.2 | 102 | 104 | 109 | 116 | 127
22 | CCOc1nc2cccc(C(=O)OCc3oc(=O)oc3C)c2n1Cc1ccc(-c2ccccc2-c2noc(=O)[nH]2)cc1 [Azilsartan Medoxomil (TAK-491)] | 97.7% | 95.6 | 101 | 108 | 105 | 102 | 102 | 103
23 | C=CCNC1=C2C[C@@H](C)C[C@H](OC)[C@H](O)[C@@H](C)/C=C(\C)[C@H](OC(N)=O)[C@@H](OC)/C=C\C=C(/C)C(=O)NC(=CC1=O)C2=O [17-AAG (Tanespimycin)] | 20.1% and 29.1% | 25 | 27.3 | 24.3 | 1.11 | 1.2 | 18.8 | 20.6
24 | COc1cc(Br)c(Nc2nc(-c3c(C)nc4ncccn34)cs2)c(Br)c1 | 20.6% and 23.8% | 24 | 14.7 | 19.2 | 16 | 10.7 | 2.76 | 8.07
25 | O=c1c(-c2ccc(O)cc2)coc2cc(O)ccc12 [Daidzein] | 99.3% and 97.8% | 97.8 | 95.4 | 96.9 | 93.4 | 96.7 | 92.9 | 102
26 | CN1c2ccccc2C(=O)Nc2cnc(Nc3ccc(N4CCC(O)CC4)cc3)nc21 | 16.4% and 22.1% | 15.7 | 69.5 | 83.9 | 57.2 | 39.6 | 51 | 49.3
27 | O=c1cc(-c2ccc(O[C@@H]3O[C@H](CO)[C@@H](O)[C@H](O)[C@H]3O)cc2)oc2cc(O)c([C@@H]3O[C@H](CO)[C@@H](O)[C@H](O)[C@H]3O[C@@H]3OC[C@H](O)[C@H](O)[C@H]3O)c(O)c12 [Vaccarin] | 97.3% and 93.7% | 94.2 | 99.2 | 96.3 | 92.3 | 100 | 91.1 | 96
28 | CC[C@@H]([C@H](C)O)n1ncn(-c2ccc(N3CCN(c4ccc(OC[C@@H]5CO[C@@](Cn6cncn6)(c6ccc(F)cc6F)C5)cc4)CC3)cc2)c1=O [Posaconazole] | 55.7% and 75.6% | 87 | 55.6 | 59 | 62.2 | 85.5 | 18.1 | 23.9
29 | CCOC(=O)O[C@]1(C(=O)OCCl)CC[C@H]2[C@@H]3CCC4=CC(=O)C=C[C@]4(C)[C@H]3[C@@H](O)C[C@@]21C [Loteprednol etabonate] | 93.6% and 104% | 98 | 92.1 | 98.5 | 96.3 | 97.2 | 111 | 114
30 | Nc1ncnc2c1nc(Br)n2[C@@H]1O[C@@H]2COP(=O)(O)O[C@H]2[C@H]1O [8-Bromo-cAMP] | 66.5% and 72.5% | 66.5 | 86.2 | 96.1 | 65.9 | 60 | 79.8 | 93.2
31 | O=c1cc(N2CCOCC2)oc2c(-c3ccccc3)cccc12 | 76.7% and 86.9% | 91.8 | 66.6 | 64.8 | 51.5 | 45.6 | 47.5 | 49.4
32 | O=S(=O)(N=Cc1c(O)ccc2ccccc12)c1cccs1 | 100% and 99.8% | 95.2 | 100 | 97.3 | 100 | 99 | 101 | 103
33 | O=C1c2c(O)cccc2C([C@@H]2O[C@H](CO)[C@@H](O)[C@H](O)[C@H]2O)c2cc(CO)cc(O)c21 (stereo partly specified) [Aloin (Barbaloin)] | 105% and 104% | 98.5 | 105 | 102 | 109 | 104 | 98.1 | 102
34 | CC(C)[C@H](C(=O)Nc1ccc(C(=O)NO)cc1)c1ccccc1 | 1.61% and 11.3% | 3.69 | 5.31 | 12.1 | 0.73 | 0.52 | 2.49 | 4.03
35 | C=CCc1cc(OC)c(OC)c(OC)c1 [Elemicin] | 106% and 105% | 113 | 111 | 104 | 105 | 109 | 109 | 123
36 | CCCn1/c(=N/C(=O)c2cccc(C(N)=O)c2)[nH]c2ccccc21 [Takinib] | 100% | 96.3 | 98.8 | 103 | 77.8 | 91 | 74.7 | 84.3
37 | C[C@H]1[C@@H](O)O[C@@H]2O[C@@]3(C)CC[C@H]4[C@H](C)CC[C@@H]1[C@@]24OO3 [Dihydroartemisinin (DHA)] | 37.7% and 30.4% | 28.8 | 25 | 29.9 | 22.1 | 9.71 | 0.58 | 7.67
